High-throughput results (PubChem BioAssay)
Hits are enriched below; roughly 2.8% of the tested compounds scored in any of these assays.
PI5P4Ka inh = PI5P4K alpha (human) kinase inhibition | 330,000 tested, 1.2% active | AID 652105 | PI5P4Kalpha enzyme, ADP-Glo luminescence, 60 min; stronger effect = lower value | P48426 | max response, %; active means max response of -50% or lower; inconclusive means between -30% and -50%; inactive means -30% or higher; further: value at the top dose of about 77 µM
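qHTS, 1536-well: enzyme/substrate mix, compound by pin tool, 5 microM ATP final; RT 60 min; ADP-Glo reagents 1 (45 min) then 2 (30 min); luminescence.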
WRN helicase inh = WRN helicase (human) inhibition. Q14191. WRN helicase unwinding, fluorescent forked duplex, kinetic. Potency, µM (titrated, usually from 114 µM), usual class: inhibitors. 360,000 tested, 0.46% active; further: nearly all actives have a fitted effect of over 55% in size
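WRN at 20 nM final was preincubated with compound for 15 min at room temperature; reaction started with 100 nM forked duplex oligonucleotide carrying fluorophore and quencher plus 2 mM ATP (final). Unwinding followed kinetically by red fluorescence (ex 525/em 598 nm).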
Pol eta inh = DNA polymerase eta (human) inhibition. Q9Y253. recombinant Pol eta, fluorescent DNA replication assay. Potency, µM (highest dose often 114 µM), usual class: inhibitors. 390,000 tested, 1.2% active. AID 588591
Target sequence (Q9Y253 whole entry, looked up): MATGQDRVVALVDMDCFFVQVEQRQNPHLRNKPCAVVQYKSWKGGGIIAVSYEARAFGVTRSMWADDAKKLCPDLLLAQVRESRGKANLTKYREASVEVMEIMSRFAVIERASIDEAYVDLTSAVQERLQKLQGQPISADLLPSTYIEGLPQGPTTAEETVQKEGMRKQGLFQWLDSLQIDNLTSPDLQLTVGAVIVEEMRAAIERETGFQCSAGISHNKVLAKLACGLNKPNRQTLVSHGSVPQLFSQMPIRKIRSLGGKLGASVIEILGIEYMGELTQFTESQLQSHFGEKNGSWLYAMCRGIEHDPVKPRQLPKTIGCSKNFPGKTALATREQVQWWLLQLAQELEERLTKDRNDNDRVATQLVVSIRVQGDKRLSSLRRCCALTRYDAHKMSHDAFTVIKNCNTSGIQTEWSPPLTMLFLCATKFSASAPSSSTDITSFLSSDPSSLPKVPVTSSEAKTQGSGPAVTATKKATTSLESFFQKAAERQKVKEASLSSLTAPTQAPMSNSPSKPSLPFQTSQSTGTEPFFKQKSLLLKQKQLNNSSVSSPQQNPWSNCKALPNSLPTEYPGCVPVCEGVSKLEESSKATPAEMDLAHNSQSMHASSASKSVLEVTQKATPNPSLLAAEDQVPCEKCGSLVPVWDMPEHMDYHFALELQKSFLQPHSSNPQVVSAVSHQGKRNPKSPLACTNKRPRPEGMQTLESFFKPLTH
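Fluorescent replication assay: 50 nM final substrate added after a 15 min room-temperature compound preincubation with 10 nM enzyme. Signal taken at 0 min and again at 10 min.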
POLK inh = inhibitors of human DNA polymerase kappa | Q9UBT6 | purified Pol kappa, fluorescent DNA synthesis assay, 10 min | Potency, µM (doses to about 107 µM), actives largely listed as inhibitors | 400,000 tested, 0.53% active
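Enzyme at 10 nM met test compounds for 15 min at room temperature. Substrate addition (50 nM final) began the reaction, which was monitored by fluorescence at 0 and 10 min.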
POLB inh = DNA polymerase beta (human) inhibition | 340,000 tested, 1.3% active | Potency, µM (doses to about 114 µM), most hits filed as inhibitors | AID 485314 | Pol beta primer extension/strand displacement, fluorescence kinetic
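10 nM enzyme + cpd, 15 min RT; start with substrate 50 nM final; read 0 min and after 10 min RT. Corrected, normalized data; 4-parameter Hill curve fit.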
Pol iota inh = DNA polymerase iota (human) inhibition; Q9UNA4; Pol iota fluorescent replication assay, 10 min; Potency, µM (doses to about 115 µM), usual class: inhibitors; 390,000 tested, 1% active; AID 588590
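Pol iota at 10 nM preincubated 15 min with compounds at room temperature; reaction started with fluorescent substrate, 50 nM final. Fluorescence read kinetically at 0 and 10 min; buffer-only wells as negative control.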
A number is an active result; 0 = inactive; ? = inconclusive; - = no result given; [ ] = dose if it differs, or a comment. Unless noted, the call rests on the fitted dose curve; in most records, active means well fitted curve in the direction sought with a large enough effect; inconclusive means small, poorly fitted or top-dose-only effect, or another doubt; inactive means no such curve, though single readings can be large; an effect the other way counts as inactive or inconclusive.

SMILES	PI5P4Ka inh	WRN helicase inh	Pol eta inh	POLK inh	POLB inh	Pol iota inh
C/C(=N\OCC(=O)OC(C)C(=O)Nc1ccc(C)c(S(=O)(=O)N2CCOCC2)c1)c1ccc2c(c1)OCO2 (stereo not drawn)	0	0[11.6 µM]	56µM	0	-	?
CSc1ccc(/C=N/NC(=O)c2ccccc2Cl)cc1	0	0	0	0	0	0
COc1cc2c(cc1OC)C1O[C@](CCCCN3C(=O)c4ccccc4C3=O)(C2)Oc2c1c(=O)oc1ccc(F)cc21	-	-	-	-	3.5µM	-
CCOC(=O)c1ccc(NC(=O)c2oc3c(c2C)-c2nn(Cc4ccccc4Cl)cc2CC3)cc1	-	-	0	0	0	?
O=C(NCc1ccco1)C1c2ccccc2Oc2ccccc21	0	?	7.9µM	?	18µM	?
O=C(N/N=C/c1ccncc1)c1ccccn1	0	0	0	0	0	0
Cc1cc(C)c2c(=O)n(CC(=O)NCCCN3CCN(c4ccccc4F)CC3)sc2n1	-77	0	0	0	0	0
CCOC(=O)c1c(NC(=O)COC(=O)c2cnccn2)sc(C(=O)NC)c1C	0	0	0	0	-	0
CC(=O)c1ccc(NC(=O)C2CCC(CNS(=O)(=O)c3ccc4c(c3)CCCC(=O)N4)CC2)cc1 (stereo not drawn)	-	-	0	0	0	0
CC(C)(C)NC(=O)C1C(c2ccccc2)=Nc2ccccc2N1C(=O)c1ccc(C(F)(F)F)cc1 (stereo not drawn)	0	0	-	-	-	-
CCCCNC(=O)/C=C/c1ccc(S(=O)(=O)Nc2ccc(OC)cc2)cc1	0	0	0	0	0	?
COc1ccc(-c2nc(CSc3nncn4c3cc3occc34)c(C)o2)cc1	-	-	0	?	3.5µM	?
COc1ccccc1CNC(=O)c1ccc(CS(=O)(=O)c2ccccc2OC)o1	0	0	0	0	0	0
O=c1c2ccccc2sc2nc(C3CCCCC3)n(Cc3ccco3)c(=O)c12	-	0	?	0	22µM	?
CCCCCc1c(C)nc(Nc2ccccc2)[nH]c1=O	0	0	0	0	0	0
COc1cc(NCCCCCCN)c2ncccc2c1OC	?	50µM	45µM	0	-	11µM
CCOC(=O)c1ccc(N=c2ssnc2Cl)cc1	-79.4	22.4µM	0	0	0	0
COc1ccc(C(=O)Nc2ccc(NC(=O)c3ccco3)cc2)cc1	0	0	0	0	0	0
CN(C)c1ccc(/C=C/c2cc3ccccc3cn2)cc1	-	-	-	?	-	0
Cc1ccc(CNC(=O)CSc2ccsc2[N+](=O)[O-])cc1	0	0	0	0	0	0
C=C1C[C@@H]2C[C@@H]2CN(S(=O)(=O)c2ccc(C)cc2)[C@@H]1c1ccco1	0	0	-	-	-	-
CC(C)C(=O)Nc1cccc(N2CCN(CCCN3C(=O)C4CCCCN4C3=O)CC2)c1 (stereo not drawn)	0	0	0	0	-	13µM
O=C(Cc1ccc(Cl)cc1)c1ccc(O)cc1	0	0[11.6 µM]	0	0	0	50.1µM
O=C(/C=C/c1ccc(Br)cc1)c1ccc(NC(=O)c2ccco2)cc1	0	0	?	?	7.08µM	?
O=C(O)/C(=N/NC(=O)c1ccc(Cl)cc1)c1ccccc1	0	0	0	0	25.1µM	0
SMILES	PI5P4Ka inh	WRN helicase inh	Pol eta inh	POLK inh	POLB inh	Pol iota inh
CCC(C(=O)O)n1c2ccccc2c2cn[nH]c(=O)c21 (stereo not drawn)	0	0[11.6 µM]	?	0	22µM	0
COc1cc(C(=O)OCC(=O)N2CCC(Cc3ccccc3)CC2)cc(OC)c1OC	0	0	0	0	-	0
CN(CCCS(=O)(=O)[O-])c1ccc(/C=C/c2ccc3ccccc3[n+]2C)cc1	0	0	0	0	0	?
CCCn1nc([N+](=O)[O-])c(C(C#N)c2nc3ccccc3o2)c(Cl)c1=O (stereo not drawn)	?	?	22µM	0	0	?
CCn1c(C)cc(/C=C2\NC(=O)N(CC(=O)Nc3cccc(C)c3)C2=O)c1C	0	0	0	0	0	0
CCCCNC(=O)COC(=O)c1c2c(nc3ccccc13)/C(=C\c1cccs1)CC2	?	0[11.6 µM]	?	?	-	?
CCOc1cc(/C=C2/C(=N)N3C(=NC2=O)SN=C3S(=O)(=O)C(C)C)ccc1OC(=O)c1ccco1	-83.1	0[11.6 µM]	44.7µM	0	0	0
Clc1nssc1=Nc1ccccc1	-57.1	?	0	0	0	0
O=C1/C(=C/c2ccccc2O)SC(=S)N1Cc1cccnc1	-51	0	0	0	0	?
COc1ccc(CN2C(=O)c3ccc(C(=O)O)cc3C2=O)cc1	-62.8	0	0	0	0	0
COc1cc(C(=O)N2CCN(c3cccc(C(F)(F)F)c3)CC2)ccc1OCC(=O)N1CCOCC1	0	0	0	0	-	0
Cc1cc(C)c2c(=O)n(CC(=O)NCCCN3CCOCC3)sc2n1	-101	0	0	0	?	0
CCN(CC)c1ccc(/C=C/c2cccc[n+]2C)c(OC)c1	?	79µM	0	0	50µM	0
O=C(NCCc1ccccc1)c1ccc2nc(-c3ccco3)c(-c3ccco3)nc2c1	-63.3	?	?	?	7.94µM	?
O=C(COc1ccccc1C(=O)Nc1ccccc1)Nc1ccc2ccccc2c1	-	-	-	0	-	?
Cc1cc(F)ccc1NC(=O)c1c(C)oc2c1C1=NCCN1C=N2	-	-	0	0	0	0
O=C(NC1CCCC1)c1ccc2nc(-c3ccco3)c(-c3ccco3)nc2c1	-62.9	39.8µM	3.55µM	22.4µM	50.1µM	?
O=C(O)c1ccc2c(c1)C(=O)N(Cc1ccccc1)C2=O	-72.8	0	0	0	0	0
O=C(/C=C/c1ccccc1Cl)c1ccccc(=O)c1O	0	0[11.6 µM]	?	0	44.7µM	28.2µM
O=C(N/N=C/c1ccncc1)c1cc(-c2ccc(Br)s2)[nH]n1	0	0[11.6 µM]	79.4µM	0	22.4µM	?
Cc1cc(-c2ccc(C)c(S(=O)(=O)N3CCCC(C)C3)c2)on1 (stereo not drawn)	-	-	0	0	0	0
CC(OC(=O)CSc1ccc([N+](=O)[O-])cc1)C(=O)NCc1ccccc1 (stereo not drawn)	?	50µM	0	0	-	?
O=C(NCc1ccco1)c1cc2nc(-c3ccc4c(c3)OCO4)cc(C(F)(F)F)n2n1	0	0	0	0	79µM	0
Cn1c(=O)[nH]c(=O)c2c1nc(SCC(=O)O)n2CCc1ccccc1	-57	0	0	0	0	0
Cc1ccc2nc3c(c(C(=O)O)c2c1)CCC3	-	0	32µM	0	45µM	?
CO[C@@]1(NC(=O)Cc2cccs2)C(=O)N2C(C(=O)O)=C(COC(N)=O)CSC21 (stereo partly drawn)	-	-	-	32µM	-	-
CCn1c(/C=C/c2ccc(O)cc2)nc2ccccc2c1=O	0	0	0	0	0	0
Cc1ccccc1OCC(=O)NCCCNC(=O)c1ccco1	0	0	0	0	0	0
CCOc1ccc2cc(C(=O)NCc3ccccc3)c(=N)oc2c1	0	0	0	0	?	0
